Reference: article PMC4336329 (PLoS ONE, 2015)
About 14,000 (4.5%) of roughly 310,000 compounds showed an effect of 50% or more. The effect is printed as a negative number. This is one part of a sample in which strong results are shown more often than they occur.

What follows are compounds tested against human ether-à-go-go-related gene (hERG) potassium channel (human, UniProt Q12809) (assay: primary screen, population patch clamp on CHO cells stably expressing hERG; higher = less effect of the substance).
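Further: peak tail current of the secondary pulse compared with the same well before compound.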

Sequence of human ether-à-go-go-related gene (hERG) potassium channel (Q12809 whole entry, looked up): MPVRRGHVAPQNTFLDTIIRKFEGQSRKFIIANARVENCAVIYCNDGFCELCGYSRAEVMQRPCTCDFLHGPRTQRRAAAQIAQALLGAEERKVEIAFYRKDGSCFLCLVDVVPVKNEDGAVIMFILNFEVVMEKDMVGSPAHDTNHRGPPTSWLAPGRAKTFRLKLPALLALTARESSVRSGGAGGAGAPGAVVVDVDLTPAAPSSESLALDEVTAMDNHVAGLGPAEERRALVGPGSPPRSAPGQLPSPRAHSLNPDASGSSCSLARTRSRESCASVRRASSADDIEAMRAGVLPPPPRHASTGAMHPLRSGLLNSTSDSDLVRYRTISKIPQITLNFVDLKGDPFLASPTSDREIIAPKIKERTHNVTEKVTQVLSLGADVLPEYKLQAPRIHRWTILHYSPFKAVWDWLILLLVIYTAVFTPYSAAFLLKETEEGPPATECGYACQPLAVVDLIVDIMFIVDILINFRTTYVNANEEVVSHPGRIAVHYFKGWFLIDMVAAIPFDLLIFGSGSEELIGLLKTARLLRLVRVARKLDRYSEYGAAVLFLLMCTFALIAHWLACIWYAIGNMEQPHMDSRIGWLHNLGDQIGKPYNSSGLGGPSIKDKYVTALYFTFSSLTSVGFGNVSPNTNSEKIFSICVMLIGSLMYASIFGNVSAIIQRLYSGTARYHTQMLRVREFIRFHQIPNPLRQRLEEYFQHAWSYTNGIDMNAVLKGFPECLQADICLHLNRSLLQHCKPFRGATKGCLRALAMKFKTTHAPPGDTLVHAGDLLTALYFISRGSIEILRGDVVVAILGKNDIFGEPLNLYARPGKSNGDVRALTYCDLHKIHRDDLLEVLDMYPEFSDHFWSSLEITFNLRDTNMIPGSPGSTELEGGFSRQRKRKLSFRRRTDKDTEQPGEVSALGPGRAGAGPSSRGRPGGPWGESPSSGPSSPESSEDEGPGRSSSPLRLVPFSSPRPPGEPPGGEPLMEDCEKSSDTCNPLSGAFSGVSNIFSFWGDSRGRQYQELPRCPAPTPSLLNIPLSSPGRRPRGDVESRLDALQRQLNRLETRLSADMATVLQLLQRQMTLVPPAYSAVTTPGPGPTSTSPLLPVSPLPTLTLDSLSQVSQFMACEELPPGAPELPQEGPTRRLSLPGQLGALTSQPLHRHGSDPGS

Compound	hERG current change (%, negative = inhibition) at 10uM
NS(=O)(=O)c1ccc(NC(=O)CSc2nnc(-c3ccc(O)cc3)o2)cc1	25.1%
CC(C)Cn1c(SCC(=O)c2ccc(Cl)s2)nnc1-c1ccco1	-76.7%
COc1ccc(C2=Nc3cccc4cccc(c34)N2)cc1	9.66%
O=C1N(Cc2cccc(Cl)c2)C[C@@H]2C[C@@H](c3ccccn3)N3CCC[C@@]123	-18.5%
CCN(C(=O)COC(=O)c1cc([N+](=O)[O-])ccc1N1CCOCC1)c1ccccc1	-34.3%
COc1ccc2nc(NC(=O)c3cc(S(=O)(=O)N4CCOCC4)ccc3C)sc2c1	1.72%
C=CCN(CC=C)CCOc1ccc(C)cc1[N+](=O)[O-].O=C(O)C(=O)O	-47.3%
CCN1C(C(=O)c2ccccc2)=C(Nc2ccccc2C)c2ccccc2S1(=O)=O	-4.84%
COCc1ccc(C(=O)N2CCC(CCC(=O)Nc3cccc(C)c3)CC2)s1	-15.1%
Cc1ccc2cc(CN(C)S(C)(=O)=O)c(=O)[nH]c2c1	26.9%
O=C1C[C@H](NC(=O)OCc2ccccc2)CO1	6.32%
CCN(CC)S(=O)(=O)c1ccc2[nH]c(=O)cc(C(=O)Nc3ccccc3N3CCOCC3)c2c1	-18.9%
Cc1ccc2c(c1)c1c(n2CCc2ccc(C)nc2)CCN(C)C1	-15.8%
O=C(NCCN1CCCC1)C1(S(=O)(=O)c2ccc(Cl)cc2)CC1	11.7%
CN1CCN(CCCc2c3c(cc4c2CCC4)CCC3)CC1.Cl	-19.8%
Cc1cc(C)c(S(=O)(=O)NCc2ccc3c(c2)OCO3)cc1C	-6.86%
CC1CN(C)C(C)CC1OC(=O)C(c1ccccc1)c1ccccc1 (stereo not drawn)	-73.7%
O=C(COC(=O)/C=C/c1ccc(Cl)cc1Cl)Nc1ccc2c(c1)OCCO2	18.5%
O=C(Nc1cccc(C(=O)N2CCCCCC2)c1)c1ccco1	-14.5%
COc1ccc2cc(CN(CCCN3CCOCC3)Cc3nnnn3C3CCCCC3)c(=O)[nH]c2c1	-26.5%
CN(C(=O)COC(=O)/C=C/c1cn(-c2ccccc2)nc1-c1ccc2c(c1)OCCO2)C1CCS(=O)(=O)C1 (stereo not drawn)	-3.86%
O=C(NCCN1CCN(C(=O)c2cccc(Br)c2)CC1)C(=O)Nc1ccc(Br)cc1	-42.1%

Compound	hERG current change (%, negative = inhibition) at 10uM
Cc1ccc2oc(=O)cc(CN3CCN(C/C=C/c4ccccc4)CC3)c2c1	-76.9%
Cc1sc2ncnc(N(C)Cc3cccs3)c2c1C	-53%
c1ccc(N2CCN(c3nc4cc5c(cc4s3)OCO5)CC2)cc1	-11.2%
CCCOc1ccc(N2C(=O)CC(NCc3ccncc3)C2=O)cc1 (stereo not drawn)	-11.6%
Cc1ccc(CN2CCSc3ccc(C(=O)NC4CCN(Cc5ccccc5)CC4)cc32)cc1	8.21%
Br.CC1(C(=O)CSc2nc3ccccc3s2)CCC(=O)O1 (stereo not drawn)	-2.67%
Cc1cccc(NCC(=O)N/N=C\c2cccc(Oc3ccccc3)c2)c1	20.1%
Cc1ccc(-n2c(=O)[nH]c3c(C(N)=O)nc(-c4ccc(C)o4)nc32)cc1	14.7%
CN1CCc2c(c3ccccc3n2C)C1.Cl	11.4%
O=C(c1ccco1)N1CCN(c2c([N+](=O)[O-])nn(-c3cccc(Cl)c3)[n+]2[O-])CC1	-38.1%
COc1ccccc1N(CC(O)Cn1ccnc1C)S(=O)(=O)c1ccc(C)cc1.Cl (stereo not drawn)	-39.3%
C=CCNC(=O)/C(=C/c1cccc([N+](=O)[O-])c1)NC(=O)c1ccco1	-27.5%
CCOc1ccc(N/C(=N/c2nc(C)cc(C)n2)NC(C)=O)cc1	-12.2%
CCOP(=O)(OCC)c1nc(-c2ccccc2)oc1N1CCCCC1	4.4%
Cc1ccccc1N1CCN(CCC(=O)Nc2ccc(F)cc2)CC1	-67.5%
COc1ccc(/C=C/C(=O)OCC(=O)NCc2ccco2)cc1OC	-72%
CCCCn1c(O)c(C(CC)=NCCN2CCCCC2)c(=O)[nH]c1=O	-53.6%
Cc1sc2ncn(CC(=O)N3CCN(c4ccccc4)CC3)c(=O)c2c1S(=O)(=O)N1CCOCC1	-16%
CC(C)(CNC(=O)c1ccc(-c2ccccc2Cl)o1)N1CCOCC1	-39.9%
C=C1CCN(c2ccc(C(=O)NCc3ccc(OC)cc3)cc2[N+](=O)[O-])CC1	-7.55%
O=C(Nc1ccccc1)C1=C[C@H](c2csc3ccccc23)C[C@H](OCCCCO)O1	-5.71%
CN(C)c1ccc(NC(=O)CSc2nnc(-c3cccs3)n2Cc2ccco2)cc1	-39.4%

Compound	hERG current change (%, negative = inhibition) at 10uM
CN1C[C@@H]2C(c3ccc(C(F)(F)F)cc3)C3(c4cccnc4)CC2(C3)[C@H]1c1ccccc1 (stereo partly drawn)	-60%
COc1cccc(OC)c1OCCCCN1CCC(Cc2ccccc2)CC1.O=C(O)C(=O)O	-81.9%
CSc1ccc(/C=C2\C(=N)N3N=C(CC(=O)N4CCOCC4)SC3=NC2=O)cc1	14.2%
CCN1CCN(CCC(=O)Nc2ccc(C)cc2)CC1.Cl	-8.34%
CCCCCn1c(SCC(=O)OC)nc2c1c(=O)[nH]c(=O)n2C	-60.7%
O=C(NC1CCN(C(=S)NCc2ccco2)CC1)c1cccc(F)c1	-47.1%
CCN(CC)CCn1c2c(c(SCC(=O)NCc3ccccc3)nc1=O)CCCC2	-31.4%
N#C/C(=C\c1ccc(Cl)cc1)c1nc2ncccc2[nH]1	-15.1%
O=C(NC1CC1)C1=C[C@@H](c2coc3ccccc3c2=O)C[C@@H](OCCCCO)O1	-23.8%
Cc1ccccc1-c1nc(CN2CCCC(C(=O)NCCCN3CCOCC3)C2)c(C)o1 (stereo not drawn)	-7.84%
N#Cc1ccccc1OCC(=O)OCC(=O)N1CCN(C(=O)c2ccco2)CC1	3.22%
Cc1[nH][nH]c(=O)c1N=Nc1ccc(Cl)cc1	2.19%
Cc1ccccc1CN1CCN(Cc2ccccc2)CC1.O=C(O)C(=O)O	-7.72%
COc1cccc(CC2(CO)CCN(CC3=CC[C@H]4C[C@@H]3C4(C)C)CC2)c1	-44.2%
N#Cc1ccc(NC(=O)CCc2ccc(S(=O)(=O)N3CCOCC3)cc2)cc1	-51.5%
CC(=O)n1cc([C@H]2C=C(C(=O)NCc3ccccc3)O[C@@H](OCc3ccc(CO)cc3)C2)c2ccccc21	15.6%
COC(=O)c1c(NC(=S)Nc2ccc(F)cc2[N+](=O)[O-])sc2c1CCCCC2	4.46%
O=S(=O)(c1cccc(C(F)(F)F)c1)N1CCN(C(=S)NCc2ccco2)CC1	-5.8%
O=C1C=C(N2CCN(C(=O)c3ccccc3)CC2)C2(CCCCC2)O1	-10.3%
CN1C[C@@H]2C(c3ccc(Cl)nc3)C3(c4ccc(C#N)cc4)CC2(C3)[C@H]1c1ccccc1 (stereo partly drawn)	-54.9%
COc1ccc2cc(C(=O)/C=C/c3cc(OC)c(O)c(OC)c3)ccc2c1	8.79%
Cc1ccccc1OCC(=O)N(Cc1nnc(-c2ccc(Cl)cc2)o1)C(C)C	-53.5%

Compound	hERG current change (%, negative = inhibition) at 10uM
CCN(CC)S(=O)(=O)c1ccc(N2CCOCC2)c(NC(=O)c2cccc3ccccc23)c1	7.99%
CCOc1ccc(NC(=O)COC(=O)CC2CCCCC2)cc1	-6.75%
CCCCn1c(NS(=O)(=O)c2ccccc2)c(C(=O)OCC)c2nc3ccccc3nc21	-23.9%
O=C(Nc1ccccc1)/C(=C/c1ccc([N+](=O)[O-])cc1)NC(=O)c1ccccc1	8.2%
Fc1ccc(CNCc2ccco2)cc1	11.5%
Cc1c(C(=O)NCc2cccnc2)sc2nc(-c3ccc(F)cc3)cn12	-40.4%
O=C(Nc1ccc(S(=O)(=O)N2CCCCCC2)cc1)c1ccc(Br)o1	-14.5%
CC(NC(=O)c1ccccc1)c1nc2ccccc2n1Cc1ccccc1F (stereo not drawn)	0.996%
C=CCn1c(SCCC#N)nnc1-c1ccncc1	-4.28%
C#CCNC(=O)C1=C[C@H](c2coc3ccccc3c2=O)C[C@H](OCCCCO)O1	-45%
CSCCC(=O)N1CCCC(N(C)CCc2ccccc2)C1 (stereo not drawn)	-56.8%
COc1ccc(OC)c(N(CC(=O)NCC2CCCO2)S(=O)(=O)c2ccccc2)c1 (stereo not drawn)	8.03%
O=C(COc1cccc2c1CCN(Cc1ccccc1)C2=O)NCc1ccco1	-70.3%
CC(=O)[O-].[K+].c1ccc2c(c1)OCCOCCOc1ccccc1OCCOCCO2	-74.7%
O=C(Nc1ccc(F)cc1)c1ccc(Br)c(S(=O)(=O)N2CCOCC2)c1	-58.8%
COc1ccc(N(C)S(=O)(=O)c2ccc3c(c2)CCC(=O)N3)cc1	-9.5%
O=C(CSc1ccc2nnc(-c3cccnc3)n2n1)Nc1cccc(F)c1	-43.6%
Cc1c(CCO)sc[n+]1CC(=O)OCCC12CC3CC(CC(C3)C1)C2.[Cl-]	11.8%
O=C(CSc1nnc(SCc2ccccc2)s1)N/N=C/c1ccc(Cl)cc1Cl	-5.88%
CCOC(=O)Nc1cccc(NC(=O)c2cc(OC)cc(OC)c2)c1	-53.7%
Cc1onc(-c2ccccc2Cl)c1C(=O)Nc1ccc(S(=O)(=O)NCC2CCCO2)cc1 (stereo not drawn)	-10.5%
